The list is not random: actives were taken first. Their share in the collection is about 3.7%.
GLP1R inv ag: inverse agonists of human GLP-1 receptor. P43220. HEK293 GLP-1R CRE-luciferase, luminescence, 24 h; GLP-1R form is constitutively active. Potency, µM (doses to about 38.3 µM), without a hit: at the top dose activity change, negative = inhibition, hits mostly inhibitors. hit rate 1.6% among 410,000. AID 624417; also: % is scaled to controls: 0 for no effect and ±100 for the full control effect; nearly all actives have a fitted effect of over 55% in size
Target sequence (P43220 whole entry, looked up): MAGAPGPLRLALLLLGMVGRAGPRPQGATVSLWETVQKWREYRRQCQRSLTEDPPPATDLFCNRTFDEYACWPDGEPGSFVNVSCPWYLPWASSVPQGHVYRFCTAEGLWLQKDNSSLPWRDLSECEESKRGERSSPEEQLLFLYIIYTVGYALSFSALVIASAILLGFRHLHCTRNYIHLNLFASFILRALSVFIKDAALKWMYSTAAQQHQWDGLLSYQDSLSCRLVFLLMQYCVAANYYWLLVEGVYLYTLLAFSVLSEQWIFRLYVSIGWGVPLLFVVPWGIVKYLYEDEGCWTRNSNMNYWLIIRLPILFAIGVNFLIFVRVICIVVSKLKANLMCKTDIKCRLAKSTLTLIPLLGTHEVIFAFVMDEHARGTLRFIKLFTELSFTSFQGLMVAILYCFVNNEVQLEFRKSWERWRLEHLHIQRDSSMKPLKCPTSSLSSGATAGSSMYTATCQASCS
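Seeding at 200 cells/uL, 12 h culture, 24 hr compound treatment, then luciferase reagent and a luminescence read; cells are HEK293 stably expressing a constitutively active GLP-1R plus cAMP-responsive luciferase.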
ATXN viability: cell viability loss in ATXN counter-screen; Potency, µM (titrated, usually from 56.7 µM), most hits filed as cytotoxic; S2 cells (HEK-293 line with an ATXN2-luciferase reporter) viability, CellTiter-Fluor protease fluorescence, 24 h; hit rate 0.49% among 400,000; also: nearly all actives have a fitted effect of over 40% in size
HepG2 viability: counter-screen for TGF-b inhibitors: cytotoxicity in HepG2 cells; HepG2 CAGA-GFP viability, ATP luminescence, 18 h; Potency, µM (series often up to 46.1 µM), for the others: top-dose activity change, negative = cytotoxicity, most hits filed as cytotoxic; hit rate 0.76% among 410,000; AID 588856
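CellTiter-Glo luminescence gave cytotoxicity after 18 hours at 37 degrees C. The cells were HepG2 CAGA-GFP in 1% FBS DMEM, stimulated with 500 pg/mL TGF-beta after compound addition. %Activity was normalised to no-cell wells (complete cell-killing) and DMSO (no toxicity), and curves were fitted and classified.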
ATXN2 expr inh: reduces ATXN2 reporter expression in HEK-293 cells; Potency, µM (highest dose often 57 µM), inactives show at the highest dose activity change, negative = inhibition, usual class: inhibitors; hit rate 0.72% among 360,000; HEK-293 ATXN2-luciferase reporter, luminescence, 24 h; AID 1745845; also: % is scaled to controls: 0 for no effect and ±100 for the full control effect; nearly all actives have a fitted effect of over 55% in size
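ATXN2-luciferase reporter cells (luciferase flanked by upstream and downstream ATXN2 gene portions) were treated 24 h at 37 °C with compounds at up to 57 uM. SteadyGlo luminescence gave expression; GF-AFC fluorescence gave viability.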
GLP1R ag: GLP-1 receptor (human) agonism; Potency, µM (titrated, usually from 45.6 µM), inactives show at the top dose activation, hits mostly activators; AID 624172; HEK293 GLP-1R CRE-luciferase, luminescence, 4-6 h; cells express a hypersensitive GLP-1R form; hit rate 0.007% among 380,000; also: % of control where 0% means no effect
TGFb SMAD3 inh: blocks TGF-b signaling; HepG2 CAGA-GFP TGF-b/SMAD3 reporter, GFP fluorescence, 18 h; TGF-beta stimulated, 500 pg/mL final; Potency, µM (series often up to 46.1 µM), without a hit: at the top dose activity, negative = inhibition, most hits filed as inhibitors; hit rate 1.2% among 410,000; also: % is scaled to controls: 0 for no effect and ±100 for the full control effect; nearly all actives have a fitted effect of over 65% in size
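Using HEPG2 CAGA-GFP reporter cells at 1000 cells/well, we pinned test compounds, stimulated with recombinant TGF-beta (500 pg/mL final) and measured total well GFP after 18 h.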
Active calls of the source: *. Calls follow the shape of the dose curve; as a rule, active = well fitted curve in the direction sought with a large enough effect; inconclusive = small, poorly fitted or top-dose-only effect, or another doubt; inactive = no such curve, though single readings can be large; an effect the other way counts as inactive or inconclusive. Potency is read from the fitted curve at half-maximal effect.

Screening CC(=O)Nc1ccc(NC(=O)c2nc(S(=O)(=O)Cc3ccccc3)ncc2Cl)cc1 returned GLP1R inv ag inconclusive, ATXN viability inconclusive, HepG2 viability -108%, GLP1R ag -16% and TGFb SMAD3 inh inconclusive.
Cc1cc(C)cc(NC(=O)Nc2cc(-c3ccccc3)nn2C)c1 was read as GLP1R inv ag 8.9µM*, ATXN viability inactive, HepG2 viability 11%, ATXN2 expr inh 22%, GLP1R ag 22% and TGFb SMAD3 inh -14%.
Screening CCN(C(=O)CSc1nc(-c2ccc(C(C)C)cc2)no1)c1cccc(C)c1 returned GLP1R inv ag inconclusive, ATXN viability inactive, HepG2 viability -17%, ATXN2 expr inh -8% and TGFb SMAD3 inh 3%.
Screening Cc1cc(F)ccc1S(=O)(=O)Nc1ccccc1C(=O)Nc1ccccc1-c1nc2ccccc2[nH]1 returned GLP1R inv ag 6.3µM*, HepG2 viability 7.9µM*, ATXN2 expr inh inconclusive, GLP1R ag -20% and TGFb SMAD3 inh inconclusive.
Screening O=C(CN1C(=O)c2ccccc2S1(=O)=O)c1ccccc1 returned GLP1R inv ag inconclusive, ATXN viability inactive, HepG2 viability 6%, ATXN2 expr inh 14µM*, GLP1R ag -23% and TGFb SMAD3 inh 0%.
For C=CCNC1=C2C[C@@H](C)C[C@H](OC)[C@H](O)[C@@H](C)/C=C(\C)[C@H](OC(N)=O)[C@@H](OC)/C=C\C=C(/C)C(=O)NC(=CC1=O)C2=O the results were GLP1R ag 0%.
`Cc1ncc2c(c1CNC(=O)c1ccc3c(c1)OCO3)CCN(C(=O)c1cccc(-n3cccn3)c1)C2` gave ATXN viability inactive.
CC(=O)c1ccc(-c2ccc3c4c(ccc3c2)OC(CNC(=O)[C@@H]2CCCN2C(C)=O)C4)s1 (stereo partly drawn) was read as ATXN viability inactive.
Screening O=C(Cn1c(=O)n(Cc2ccco2)c(=O)c2sc3ccccc3c21)Nc1ccccc1C(F)(F)F returned GLP1R inv ag -15%, ATXN viability inconclusive, HepG2 viability -13%, ATXN2 expr inh 1%, GLP1R ag -1% and TGFb SMAD3 inh -13%.
For Cc1ccc(Sc2ncccc2COC(=O)Nc2c(C)cccc2C)cc1 the results were GLP1R inv ag 7.9µM*, ATXN viability inactive, HepG2 viability -24%, ATXN2 expr inh 7%, GLP1R ag -1% and TGFb SMAD3 inh inconclusive.
`Cc1ccc(OCc2cc(C(=O)N(C)C3CCCc4ccccc43)no2)cc1C` (stereo not drawn) gave GLP1R inv ag 11µM*, ATXN viability inactive, HepG2 viability -40%, GLP1R ag 7% and TGFb SMAD3 inh inconclusive.
For CN(C)S(=O)(=O)N(CC(=O)NCCSCc1ccc(Cl)cc1Cl)c1ccccc1 the results were GLP1R inv ag inconclusive, ATXN viability inconclusive, HepG2 viability -51%, ATXN2 expr inh inconclusive, GLP1R ag 19% and TGFb SMAD3 inh inconclusive.
Screening COc1cc(/C=C/c2ccnc3ccccc23)cc(OC)c1OC returned HepG2 viability -30% and TGFb SMAD3 inh -4%.
`CSc1ccc(C(=O)C2CCCN(C(=O)c3ccc4c(c3)no[n+]4[O-])C2)cc1` (stereo not drawn) gave GLP1R inv ag 20%, ATXN viability 14µM*, HepG2 viability -18%, GLP1R ag -7% and TGFb SMAD3 inh inconclusive.
CCOC(=O)c1c[nH]c2cc(OCC(C)C)c(OCC(C)C)cc2c1=O was read as GLP1R ag -1%.
`CCCCCC(=O)N1C[C@H](O)[C@@H](n2cc(-c3ccc(F)cc3)nn2)C[C@@H]1c1ccc(Cl)cc1` gave GLP1R inv ag 10µM*, ATXN viability inconclusive, HepG2 viability -36%, ATXN2 expr inh inconclusive, GLP1R ag 5% and TGFb SMAD3 inh inconclusive.
For Cn1c(=O)c2c(O)c([N+](=O)[O-])c(=O)n(C)c2n(C)c1=O the results were GLP1R inv ag 4%, ATXN viability inactive, HepG2 viability 11µM*, ATXN2 expr inh -3%, GLP1R ag -1% and TGFb SMAD3 inh -2%.
CCn1c(SCc2ccccc2)nnc1C1CCCCC1 was read as GLP1R inv ag 4µM*, ATXN viability inactive, HepG2 viability 27%, ATXN2 expr inh 6%, GLP1R ag 13% and TGFb SMAD3 inh 0%.
Screening Clc1ccc2nnnc(-c3ccccc3)c2c1 returned GLP1R inv ag inconclusive, ATXN viability inconclusive, HepG2 viability 31%, ATXN2 expr inh 15µM*, GLP1R ag 1% and TGFb SMAD3 inh inconclusive.
Screening Cc1ccc(C(C[N+](=O)[O-])Sc2ccc(N)cc2)cc1 (stereo not drawn) returned GLP1R inv ag inconclusive, ATXN viability inconclusive, HepG2 viability 13µM*, ATXN2 expr inh inconclusive, GLP1R ag 1% and TGFb SMAD3 inh 11µM*.
For Cn1ccc2c(N3c4ccccc4CCc4ccccc43)cc3c(c21)C1CCC3C1 (stereo not drawn) the results were GLP1R inv ag inconclusive, ATXN viability inconclusive, HepG2 viability -7%, ATXN2 expr inh 0%, GLP1R ag -3% and TGFb SMAD3 inh inconclusive.
`CCCCn1c(NC(=S)Nc2ccccc2)nc2ccccc21` gave GLP1R inv ag -27%, ATXN viability inactive, HepG2 viability -19%, ATXN2 expr inh -14%, GLP1R ag 21% and TGFb SMAD3 inh 13µM*.
CCOc1ccc(CN2CCC(n3nccc3NC(=O)CCCc3ccccc3)CC2)cc1 was read as GLP1R inv ag inconclusive, ATXN viability inactive, HepG2 viability 1%, GLP1R ag -6% and TGFb SMAD3 inh inconclusive.
For Cc1cc2c(n1-c1ccc(C(=O)NCc3ccccc3Cl)cc1)CCCC2 the results were GLP1R inv ag 5%, ATXN viability inactive, HepG2 viability -23%, ATXN2 expr inh -30% and TGFb SMAD3 inh -21%.
For O=C(NCC(=O)N1CCN(C(c2ccccc2)c2ccccc2)CC1)c1ccccc1F the results were GLP1R inv ag 8.9µM*, ATXN viability inactive, HepG2 viability -13%, ATXN2 expr inh -14%, GLP1R ag 5% and TGFb SMAD3 inh 19%.
`Cc1c(Cl)cccc1-n1c(SCC(=O)NCc2ccccc2)nc2n[nH]c(C)c2c1=N` gave GLP1R inv ag -8%, HepG2 viability -60% and TGFb SMAD3 inh 11µM*.
For Cc1nc2c(sc(=S)n2Cc2ccco2)c(=O)n1CC(=O)Nc1ccccc1 the results were GLP1R inv ag 4.5µM*, ATXN viability inactive, HepG2 viability -12%, ATXN2 expr inh -5%, GLP1R ag -2% and TGFb SMAD3 inh 1%.

Screening results deposited in PubChem BioAssay by National Center for Advancing Translational Sciences (NCATS).
